Assay outcomes deposited in PubChem BioAssay by several laboratories.
KLF5 inhibitor: suppresses KLF5 promoter-driven expression; AID 1700; inhibition, % at 5 µM; 290,000 compounds, 0.23% hits; DLD-1 KLF5 promoter-luciferase reporter, luminescence;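 active means inhibition above a per-plate limit of that plate's mean compound inhibition plus 3 SD, cut at about 60% in these data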;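 further: higher means less KLF5 promoter-driven luciferase light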
BaF3 parental: counter-screen for JAK2V617F inhibitors: parental Ba/F3 viability inhibitors. inhibition, % at 5.6 µM. CellTiter-Glo ATP luminescence. AID 1486. 220,000 compounds, 1.1% hits;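 active means inhibition above a per-campaign cutoff, the mean inhibition of all tested compounds plus 3 SD, cut at about 27% in these data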
aSyn 5UTR inh: MLPCN primary screen, SNCA 5' untranslated region; alpha-synuclein 5'UTR reporter, inhibitor activity; inhibition, % (tested at 7.5 µM); 300,000 compounds, 0.82% hits; AID 1813; in the data active means inhibition above about 60%; inconclusive means no clear call, values can overlap the other calls;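 further: H4 neuroglioblastoma cells stably carrying SNCA 5'UTR luciferase fusion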
APP transl inh: APP translation inhibition | 190,000 compounds, 0.82% hits | inhibition, % at 2 µM | SH-SY5Y APP 5'UTR-luciferase reporter, luminescence;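 active means inhibition above a set limit, derived from the sample mean plus 3 SD, cut at about 45% in these data; inconclusive means one replicate passes the limit while the other fails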
IEC-6 cytotox: counter-screen for KLF5 inhibitors: cytotoxicity in IEC-6 cells; IEC-6 cytotoxicity, luminescence viability; inhibition, % at 5 µM; 290,000 compounds, 0.78% hits; in the data active means inhibition above about 22%
Ba/F3 V617F tox: lowers viability of Ba/F3 cells expressing EpoR and JAK2V617F | AID 1446 | inhibition, % at 5.6 µM | ATP luminescence | 220,000 compounds, 1.1% hits;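 active means inhibition above the campaign mean plus 3 SD over all tested compounds, cut at about 24% in these data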;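 further: cytokine-independent growth of Ba/F3 cells driven by EpoR plus mutant JAK2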
Of the large screens only hits and unclear results are named; the others gave an inactive call. Rows were chosen to be rich in hits. Some 2.2% of all compounds tested hit in one or more screens of this group.

O=C(Nc1ccc2oc(=O)ccc2c1)c1ccc(-c2cccc(Cl)c2)o1	none (no result: APP transl inh)
N#Cc1cc2cc3c(cc2nc1SCC(=O)N1CCOCC1)OCCO3	aSyn 5UTR inh 110 (no result: BaF3 parental, APP transl inh, Ba/F3 V617F tox)
Cn1c(-c2cccc([N+](=O)[O-])c2)[n+](C)c2ccccc21	BaF3 parental 70.5, Ba/F3 V617F tox 58.0
O=[N+]([O-])c1ccc(Sc2cccc3cccnc23)c([N+](=O)[O-])c1	APP transl inh 55.2
Cc1ccc(C(=O)/C=C\C(=O)c2ccc(C)cc2)cc1	APP transl inh 88
O=C(CCc1nnc2ccc(N3CCC4(CC3)OCCO4)nn12)N1CCCCC1	none (no result: BaF3 parental, APP transl inh, Ba/F3 V617F tox)
COc1c(Cl)cnn(-c2ccccc2)c1=O	none
O=C(CN1C(=O)c2ccccc2S1(=O)=O)c1ccccc1F	aSyn 5UTR inh 82 (no result: BaF3 parental, APP transl inh, Ba/F3 V617F tox)
CC(=O)c1sc2c(c1OC(=O)c1ccc(Cl)cc1Cl)c(=O)n(-c1ccccc1)c(=S)n2-c1ccccc1	aSyn 5UTR inh 100.6 (no result: APP transl inh)
Cc1ccc(-n2c(SCC(=O)Nc3ccc(Cl)cc3)nc(O)cc2=O)cc1	none (no result: BaF3 parental, APP transl inh, Ba/F3 V617F tox)
CCn1cc(C(=O)O)c(=O)c2cnc(N3CCN(C(=S)Nc4ccccc4Cl)CC3)nc21	none (no result: APP transl inh)
Cc1cc(NC(=O)NC(=O)c2ccccc2F)no1	none (no result: BaF3 parental, APP transl inh, Ba/F3 V617F tox)
N#CCSc1nc2ccccc2c2nc3ccccc3n12	BaF3 parental 48.7, Ba/F3 V617F tox 63.1
O=C(N/N=C/c1ccccc1)c1[nH]c2ccc(Br)cc2c1-c1ccccc1	APP transl inh 88.5
COc1ccc(-c2c[n+]3c(n2-c2ccccc2)CCCCC3)cc1	BaF3 parental 64.0, Ba/F3 V617F tox 76.2
O=c1oc2ccc(Cl)cc2nc1/C=C(\O)c1cccs1	BaF3 parental 38, Ba/F3 V617F tox 36 (no result: APP transl inh)
Cc1ccc(NC(=O)c2cc(N3C(=O)C=CC3=O)ccc2N2CCOCC2)cc1	APP transl inh 77.0
Cc1c(C(=O)C(=O)N2c3ccccc3CC2C)c2ccccc2n1C (stereo not given)	none
CN(CC(O)COc1ccc(OCC(O)CN(C)C2CCCCC2)cc1)C1CCCCC1 (stereo not given)	none
COc1cccc(C2/C(=C(/O)c3ccc4c(c3)CC(C)O4)C(=O)C(=O)N2CCCn2ccnc2)c1 (stereo not given)	none (no result: BaF3 parental, APP transl inh, Ba/F3 V617F tox)
COc1ccccc1NC(=O)CCN1C(=O)C2CC=CCC2C1=O (stereo not given)	none (no result: BaF3 parental, APP transl inh, Ba/F3 V617F tox)
CC(C)CCNC(=O)NC(=O)COc1ncnc2sccc12	BaF3 parental 96.0
OCCNc1c2ccccc2nc2c(F)c(F)c(F)c(F)c12	APP transl inh 87
N/C(=N\OC(=O)c1cc([N+](=O)[O-])ccc1Cl)c1cccnc1	aSyn 5UTR inh 88 (no result: APP transl inh)
O=[N+]([O-])c1ccc(NCCNCCOc2nonc2-c2ccccc2)c([N+](=O)[O-])c1	none
CCC(=O)N1CCc2cc(S(=O)(=O)CCC(=O)Nc3ccc(C)cn3)ccc21	none
CCN1CCN(CCCNC(=O)CN2C(=O)c3cccnc3Oc3ccc(Cl)cc32)CC1	none (no result: BaF3 parental, APP transl inh, Ba/F3 V617F tox)
CCc1nnc(NC(=O)c2csc3c2CCC(C)C3)s1 (stereo not given)	none
COc1ccc(-c2cc(=O)c3c(O)c(OC)c(O)cc3o2)cc1	aSyn 5UTR inh 70.2
O=C(NCCc1ccc(Cl)cc1)C1CCC(=O)N1Cc1ccc(F)cc1 (stereo not given)	BaF3 parental 95.6
O=C(Nc1cccnc1)c1ccc(-c2ccccc2)cc1	none
COc1ccccc1NS(=O)(=O)c1ccc(N2CCOCC2)c(NC(=O)c2ccco2)c1	none
CC(=O)OCc1nc2sc(C)c(C)c2c(=O)[nH]1	APP transl inh 59
COc1ccccc1-c1ccc(SCc2cccc(C)c2)nn1	BaF3 parental 66.2, Ba/F3 V617F tox 61.0
c1ccc(CN2CCC(Nc3nc(-c4ccccc4)nc4ccccc34)CC2)cc1	aSyn 5UTR inh 72.0
CCc1sc(NS(C)(=O)=O)nc1-c1ccccc1	APP transl inh 50
COc1ccc(S(=O)(=O)N2c3ccc(F)cc3CCC2C)cc1 (stereo not given)	aSyn 5UTR inh 112 (no result: KLF5 inhibitor, BaF3 parental, APP transl inh, IEC-6 cytotox, Ba/F3 V617F tox)
S=C(NCCc1ccccc1)NCCN1CCOCC1	none (no result: BaF3 parental, APP transl inh, Ba/F3 V617F tox)
COc1ccccc1/C=N/Nc1cc(C)nc2ccc(C)cc12	none (no result: BaF3 parental, APP transl inh, Ba/F3 V617F tox)
Nc1ccccc1NC1CCCCC1	none (no result: aSyn 5UTR inh)
CC[n+]1c(C)n(-c2ccccc2)c2ccc(C(=O)OC)cc21	BaF3 parental 54.6, Ba/F3 V617F tox 36.3
COc1cccc(C(=O)C2=NN(C(C)=O)CC2c2ccco2)c1 (stereo not given)	BaF3 parental 38
CCn1c(C)c(C(=O)c2ccccc2)c(C#N)c1C(=O)O	none (no result: BaF3 parental, APP transl inh, Ba/F3 V617F tox)
Cc1nc2ccccc2n1-c1nc(-c2ccco2)cc(C(F)(F)F)n1	aSyn 5UTR inh 90
CCN(CC)CCNC(=O)c1ccc(-n2c(C)cc3c2CCCC3=O)cc1	none
Oc1ccc(Br)cc1C=Nc1ccc2c3c(cccc13)CC2	none
O=C(Nc1cc(S(=O)(=O)N2CCCCC2)ccc1Cl)C1=NN(c2ccccc2)C(=O)CC1	none (no result: BaF3 parental, APP transl inh, Ba/F3 V617F tox)
COc1ccc(C2=NN(CC(=O)NCc3ccco3)C(=O)CC2)cc1	none
CNC[C@H](Cc1ccccc1)NC[C@@H](Cc1cccc2ccccc12)NCCc1ccc(C)cc1	aSyn 5UTR inh 123 (no result: BaF3 parental, APP transl inh, Ba/F3 V617F tox)
COc1ccc(NS(=O)(=O)c2ccc(Oc3ncccn3)cc2)cc1	none
Cc1ccc2[nH]c(=O)c(CN(Cc3cccs3)Cc3nnnn3Cc3ccccc3)cc2c1	none
O=C(NCc1ccccc1)C(=O)Nc1cccc(C(=O)O)c1	aSyn 5UTR inh 74.1 (no result: APP transl inh)
CS(=O)(=O)NCCNC(=O)c1cc(OCC(F)(F)F)ccc1OCC(F)(F)F	APP transl inh 78
Cc1cccc(C)c1OCC(O)CN(Cc1ccccc1O)C1CCCCC1 (stereo not given)	aSyn 5UTR inh 61.8
CS(=O)(=O)c1ccc(Cl)c(NC(=O)COC(=O)c2ccc(-n3cnnn3)cc2)c1	none (no result: KLF5 inhibitor, BaF3 parental, APP transl inh, IEC-6 cytotox, Ba/F3 V617F tox)
O=c1c2ccc(Cl)cc2nc(-c2cccc(C(F)(F)F)c2)n1O	BaF3 parental 56.2, aSyn 5UTR inh 77.5, Ba/F3 V617F tox 59.7
CC(=O)c1cc2c(cc1NS(=O)(=O)c1ccc(F)cc1)OCO2	none
Cc1ccc(CCNC(=O)C2CCC(=O)N2Cc2ccc(F)cc2)cc1 (stereo not given)	none (no result: BaF3 parental, APP transl inh, Ba/F3 V617F tox)
COc1ccc(NC(=O)CCNC(=O)Cn2ccc3ccccc3c2=O)cc1Cl	none (no result: BaF3 parental, APP transl inh, Ba/F3 V617F tox)
Cc1cc2cc(CN(Cc3ccco3)S(=O)(=O)c3c(C)ccc4nsnc34)c(=O)[nH]c2cc1C	aSyn 5UTR inh 89
